Many of the other results were omitted from the sample, so hits are more common in it than they were.
HT1080-NT tox: qHTS for induction of synthetic lethality in tumor cells producing 2HG: qHTS for the HT-1080-NT fibrosarcoma cell line; Potency, µM (titrated, usually from 46.1 µM), for inactives: top-dose activity, negative = less viability, usual class: cytotoxic; 360,000 tested, 1.6% active; HT-1080-NT fibrosarcoma viability, CellTiter-Glo ATP luminescence, 48 h; AID 686970, 2013;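 further: NT is the 2HG producing partner of a matched IDH1 knockdown line; potency means the concentration at half of the fitted maximal effect; 0% = DMSO-treated cells and -100% = media-only wells without cells; nearly all actives have a fitted effect of over 55% in size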
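A 48-hour cytotoxicity screen used HT-1080-NT cells plated 2 hours before compound delivery. ATP-based CellTiter-Glo luminescence measured viability, normalized to DMSO and no-cell controls.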
12-LOX inh: Primary qHTS assay for inhibitors of human arachidonate 12S-lipoxygenase (ALOX12): Round 2 | 580,000 tested, 1.1% active | AID 1671190, 2021 | Potency, µM (series often up to 108 µM), for the others: at the top dose activity change, negative = inhibition, actives largely listed as inhibitors | purified 12hLO, xylenol orange hydroperoxide absorbance; further: potency means the concentration at half of the fitted maximal effect
Target sequence (P18054 whole entry, looked up): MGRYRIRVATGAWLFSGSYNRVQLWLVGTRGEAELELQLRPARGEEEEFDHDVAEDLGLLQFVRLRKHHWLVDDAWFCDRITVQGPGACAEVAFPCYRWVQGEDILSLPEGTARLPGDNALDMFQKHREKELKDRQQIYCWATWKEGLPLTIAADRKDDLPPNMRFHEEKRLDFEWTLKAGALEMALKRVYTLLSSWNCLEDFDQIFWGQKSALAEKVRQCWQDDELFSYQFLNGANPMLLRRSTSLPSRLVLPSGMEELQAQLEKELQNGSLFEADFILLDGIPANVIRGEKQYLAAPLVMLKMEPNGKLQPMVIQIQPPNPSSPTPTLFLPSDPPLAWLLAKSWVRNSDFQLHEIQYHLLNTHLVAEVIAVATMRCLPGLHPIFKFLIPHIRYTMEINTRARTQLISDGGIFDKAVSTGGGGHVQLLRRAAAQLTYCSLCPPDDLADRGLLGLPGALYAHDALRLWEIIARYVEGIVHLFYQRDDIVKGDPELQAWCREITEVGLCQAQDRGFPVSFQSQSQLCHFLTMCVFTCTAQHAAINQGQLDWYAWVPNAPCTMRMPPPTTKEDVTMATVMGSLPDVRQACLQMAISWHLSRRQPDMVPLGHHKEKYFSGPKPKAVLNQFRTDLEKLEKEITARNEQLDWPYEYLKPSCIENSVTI
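Hydroperoxide product was detected by ferrous iron/xylenol orange as the 573 to 405 nm absorbance ratio. Arachidonic acid at 40 uM (final) was turned over for 30 min at room temperature by 150 nM human 12hLO, pH 7.0 Hepes buffer, after 15 min compound preincubation.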
HT1080 IDH1KD tx: qHTS for induction of synthetic lethality in tumor cells producing 2HG: qHTS for the HT-1080-IDH1KD cell line; HT-1080 IDH1 knockdown viability, ATP luminescence, 48 h; Potency, µM (series often up to 46.1 µM), for the others: at the top dose activity, negative = toxicity, actives largely listed as cytotoxic; 360,000 tested, 2% active; AID 686971, 2013;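 further: potency means the concentration at half of the fitted maximal effect; 0% = DMSO wells and -100% = cell-free medium wells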
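Luminescent ATP read-out (CellTiter-Glo, 10 min at room temperature) after 48 h compound exposure at 37 °C gave viability of IDH1-knockdown HT-1080 cells. Activity was normalised to DMSO and cell-free wells, then fitted as concentration-response curves.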
DT40 TDP1 no CPT: qHTS for Inhibitors of human tyrosyl-DNA phosphodiesterase 1 (TDP1): qHTS in cells in absence of CPT. 420,000 tested, 15% active. DT40 Tdp1-/- hTDP1 cells, no CPT, ATP luminescence, 48 h. Potency, µM (highest dose often 46.2 µM), inactives show at the top dose activity change, negative = growth inhibition, hits mostly inhibitors; further: potency means the concentration at half of the fitted maximal effect; nearly all actives have a fitted effect of over 55% in size
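Compound effects on proliferation are scored in DT40 Tdp1-/-;hTDP1 cells in the absence of CPT. ATP levels (CellTiter-Glo luminescence) are recorded after a ≥48 hr, 37 °C incubation.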
TDP1 cell CPT: qHTS for Inhibitors of human tyrosyl-DNA phosphodiesterase 1 (TDP1): qHTS in cells in presence of CPT; 420,000 tested, 12% active; chicken DT40 Tdp1-/-;hTDP1 cells + 20 nM CPT, ATP luminescence, 48 h; Potency, µM (titrated, usually from 46.2 µM), without a hit: top-dose activity change, negative = growth inhibition, usual class: inhibitors; AID 686979, 2013; further: potency means the concentration at half of the fitted maximal effect; nearly all actives have a fitted effect of over 55% in size
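Chicken DT40 Tdp1-/- cells stably complemented with human TDP1 were seeded at 400 cells/well in medium containing 20 nM camptothecin, exposed to pin-transferred compounds, and grown at 37 °C for at least 48 hr. Viability was read as ATP luminescence.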
IL-1B inflam inh: qHTS for Inhibitors of Inflammasome Signaling: IL-1-beta AlphaLISA Primary Screen. THP-1 LPS/ATP IL-1B secretion, AlphaLISA, 16 h; active compounds read low. activity change, % at 57.5 µM. 360,000 tested, 4.7% active. AID 743279, 2014; in the data active means activity change below about -50%; inconclusive means mostly about -30% to -49%
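Secreted IL-1B measured by AlphaLISA bead assay after 16 h compound exposure of THP-1 cells; compounds (final up to 57.5 uM) added 1 h before LPS (250 ng/mL) and ATP (1.25 mM) stimulation; lower signal means less secretion.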
* = called active by the depositor; ? = inconclusive; . = no result given; [ ] = remark or other dose. Unless noted, the call rests on the fitted dose curve; in most records, active means well fitted curve in the direction sought with a large enough effect; inconclusive means small, poorly fitted or top-dose-only effect, or another doubt; inactive means no such curve, though single readings can be large; an effect the other way counts as inactive or inconclusive. Unless noted, on the % scale 0 is the no-effect control and ±100 the full control effect.

SMILES	HT1080-NT tox	12-LOX inh	HT1080 IDH1KD tx	DT40 TDP1 no CPT	TDP1 cell CPT	IL-1B inflam inh
COc1ccc(-c2nnc3ccc(SCC(=O)N4CCCCCC4)nn23)cc1OC	-3%	23%[57.4 µM]	-2%	?	-29%	-65*
N#Cc1ccc(CNC(=O)[C@@H]2Cc3nc[nH]c3CN2CC2CCCCC2)cc1	.	113%[176 µM]	.	.	.	.
CC(C)Oc1ccc(CNC(=O)c2ccc(NC(=O)c3nsc4ccccc34)cc2)cc1	.	2%	.	18µM*	21µM*	.
O=C(CSc1n[nH]c(-c2cc(Br)ccc2O)n1)N1CCCCC1	.	52%	.	.	.	.
O=C(CCc1nc2sc3c(c2c(=O)[nH]1)CCC3)NCc1ccccc1	.	-10%	.	.	.	.
CC1c2ccsc2CCN1CC(O)COc1ccc(-c2ccccc2)cc1 (centres undefined)	.	7%	.	.	.	.
CCOC(=O)c1ccc(NC(=O)CC2OCCN(CC)C2=O)cc1 (centres undefined)	-5%	-46%	9%	13µM*	18µM*	3
Cc1cccnc1CNC(=O)C1(C)CCCN1CC(C)C (centres undefined)	24%	5%	26%	15µM*	15µM*	53
COc1ccc(OC)c(NC(=O)c2cccc(N3C(=O)C4C5CCC(C5)C4C3=O)c2)c1 (centres undefined)	-18%	-3%	-10%	16µM*	23µM*	0
COc1ccc(COC(=O)C2=C(C)NC(=O)NC2c2ccccc2OC(C)C)cc1 (centres undefined)	-21%	?	-20%	18µM*	-29%	-10
Cc1ccccc1CC1(CO)CCCN(Cc2nc(-c3cccs3)oc2C)C1 (centres undefined)	?	-4%	?	21µM*	?	-4
O=C(Nc1ccc([C@@H](O)[C@H]2COCC(=O)N2CC2CC2)cc1)C1CCCC1	.	4%[176 µM]	.	.	.	.
O=C(NNc1ccc(C(F)(F)F)cc1[N+](=O)[O-])c1ccc(NS(=O)(=O)c2ccc(F)cc2)cc1	?	?	21µM*	23µM*	?	?
COc1ccc(OC)c(CNC(=O)CCCn2c(=O)c3cccn3c3cccnc32)c1	.	?	.	-22%	3%	.
CCc1cccc2c(C(=O)CSc3n[nH]c(C(C)C)n3)c[nH]c12	.	4%	.	.	.	.
Cc1ccc(Cn2c(CNS(=O)(=O)c3c(C)cc(C)cc3C)nc3cccnc32)cc1	.	?	.	?	16µM*	.
O=S(=O)(c1ccc(-c2cnc(C3CC3)o2)cc1)N1CCN(c2cccc(Cl)c2)CC1	.	-14%	.	3.3µM*	4.1µM*	.
COc1ccc(CCC(C)N(C)Cc2ccccc2)cc1 (centres undefined)	-4%	-71%	-2%	?	-21%	-4
COc1ccccc1Cc1c(C2CCCCC2)nc2c3ccccc3ccn12	4%	-18%	-18%	?	?	26
COc1ccc(NC(=O)N2CCN(Cc3ccccc3C)CC2)cc1OC	.	13%	.	.	.	.
CCn1nnc(-c2ccccc2NC(=O)c2cc(OC)c(OC)c(OC)c2)n1	-13%	5%	6%	15µM*	?	8
COc1ccc(-c2nc(C)c(C(C)=O)n2O)cc1	-14%	-8%	-17%	?	-23%	?
CCOC(=O)c1sc(NC(=O)N2CCN(CC)CC2)c(C(=O)OCC)c1C	.	-8%	.	.	.	.
Cc1sc2ncnc(N3CCC(C(=O)N(C)CC(=O)Nc4ccccc4Cl)CC3)c2c1C	-7%	18%	-20%	23µM*	16µM*	0
Cc1ccc(C)c(S(=O)(=O)c2cn(Cc3ccccc3)c3cc(F)c(F)cc3c2=O)c1	.	-22%	.	?	?	.
SMILES	HT1080-NT tox	12-LOX inh	HT1080 IDH1KD tx	DT40 TDP1 no CPT	TDP1 cell CPT	IL-1B inflam inh
COC(=O)c1ccc(CCNC(=O)c2cccc(OC)c2)cc1	.	6%	.	.	.	.
Cc1cc(Cl)c2oc(C(=O)N(C)CCCCN3CCOCC3)c(C)c2c1	?	1%	?	?	-19%	-7
Cn1c(N)c(C(=O)COC(=O)c2cc(-c3ccco3)nc3ccccc23)c(=O)n(C)c1=O	-17%	?	-11%	16µM*	21µM*	-25
CCCCC(=O)O[C@]1(C(=O)CO)[C@H](C)C[C@H]2[C@@H]3CCC4=CC(=O)C=C[C@]4(C)[C@@]3(F)[C@@H](O)C[C@@]21C	.	.	.	13µM*	19µM*	.
C=CCC1(CC=C)CCCN1C(=O)C1CCC(=O)N(CCc2ccc(Cl)cc2)C1 (centres undefined)	4%	7%	0%	13µM*	18µM*	0
CCOC(=O)c1cccc(OCC(O)CNCCOc2ccccc2F)c1 (centres undefined)	-15%	?	-15%	0%	6%	-4
Cc1cccc(C(=O)Nc2cccc(NC(=O)c3ccccc3)c2)c1	-20%	5%	-22%	?	-6%	-21
CNC(=O)C1CCN(CC(=O)N(C)CC(=O)Nc2ccc(Cl)c(C(F)(F)F)c2)CC1	.	1%	.	.	.	.
CCN(CC)CCCN(C(=O)c1ccc(OC)cc1)c1nc(-c2ccc(OC)cc2)cs1	23µM*	?	15µM*	?	?	.
O=C1COc2ccc(-c3cc(-c4ccccc4)c4c(n3)-c3ccccc3OC4)cc2N1	.	-21%	.	9.2µM*	13µM*	.
CCCN(CC(=O)Nc1ccc(Cl)cc1Cl)C(=O)/C=C/c1cc(OC)ccc1OC	-2%	-9%	-4%	29µM*	?	0
CCCCCCCCS(=O)CCCl (centres undefined)	.	-22%	.	.	.	.

Bioassay records: PubChem BioAssay, National Center for Advancing Translational Sciences (NCATS)
